Screening results from PubChem.
Most compounds without a hit are left out; they make up all but 3.8% or so of the library.
HepG2 tox – qHTS for Inhibitors of TGF-b: Cytotox Counterscreen. AID 588856, 2011. Potency, µM (series often up to 46.1 µM), hits mostly cytotoxic. actives 0.76% (n = 410,000). HepG2 CAGA-GFP viability, ATP luminescence, 18 h
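HepG2 CAGA-GFP cells (1000/well, DMEM with 1% FBS) received compound, then TGF-beta at 500 pg/mL final, and were incubated 18 hours at 37 degrees C. Viability was read by CellTiter-Glo luminescence. Media-only wells were set as complete cell-killing and DMSO as no toxicity.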
Nrf2 block – Nrf2 qHTS screen for inhibitors; Potency, µM (highest dose often 46 µM), hits mostly inhibitors; actives 2.1% (n = 360,000); A549 ARE-Fluc reporter, luciferase luminescence, 18-24 h; AID 504444, 2011; further: nearly all actives have a fitted effect of over 60% in size
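Concentration-response testing used A549 ARE_Fluc cells at 5000 cells/well. Following an 18-24 h compound incubation, viability was read by fluorescence (Ex 405/Em 525) and luciferase output by luminescence.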
A549 tox – Nrf2 qHTS screen for inhibitors: counterscreen for cytotoxicity; actives 0.16% (n = 390,000); Potency, µM (doses to about 46 µM), most hits filed as inhibitors; A549 ARE-Fluc cells, CellTiter-Fluor viability, 18-24 h; AID 504648, 2011
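A549 ARE-Fluc cells in 5% FBS OPTI-MEM, 5000 cells/well, rested 2 h then exposed to compounds in concentration-response for 18-24 h at 37 °C. Viability by CellTiter-Fluor fluorescence (Ex 405/Em 525) after 30 min; luciferase luminescence (BugLite, 15 min, RT) read afterwards.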
ATXN viability – Viability Counterscreen for Primary qHTS for Inhibitors of ATXN expression; S2 cells (HEK-293 line with an ATXN2-luciferase reporter) viability, CellTiter-Fluor protease fluorescence, 24 h; Potency, µM (titrated, usually from 56.7 µM), most hits filed as cytotoxic; actives 0.49% (n = 400,000); AID 651635, 2014; further: nearly all actives have a fitted effect of over 40% in size
ATXN2 expr inh – Primary qHTS for Inhibitors of ATXN expression | HEK-293 ATXN2-luciferase reporter, luminescence, 24 h | AID 1745845, 2022 | Potency, µM (series often up to 57 µM), most hits filed as inhibitors | actives 0.72% (n = 360,000); further: nearly all actives have a fitted effect of over 55% in size
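ATXN2-luciferase reporter cells (luciferase flanked by upstream and downstream ATXN2 gene portions) were treated 24 h at 37 °C with compounds at up to 57 uM. SteadyGlo luminescence gave expression; GF-AFC fluorescence gave viability.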
TGFb SMAD3 inh – qHTS for Inhibitors of TGF-b; HepG2 CAGA-GFP TGF-b/SMAD3 reporter, GFP fluorescence, 18 h; TGF-beta stimulated, 500 pg/mL final; actives 1.2% (n = 410,000); Potency, µM (highest dose often 46.1 µM), actives largely listed as inhibitors; further: nearly all actives have a fitted effect of over 65% in size
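TGF-beta reporter screen: HEPG2 CAGA-GFP, 1% FBS, 500 pg/mL TGF-beta final, 18 h; per-cell GFP summed per well; curves fitted and categorized by class.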
Numbers stand for hits; . = inactive; ? = inconclusive; / = not tested or not shown; ! = not confirmed by another sample. The call rests on the fitted dose curve; in most records, active means well fitted curve in the direction sought with a large enough effect; inconclusive means small, poorly fitted or top-dose-only effect, or another doubt; inactive means no such curve, though single readings can be large; an effect the other way counts as inactive or inconclusive.

SMILES	HepG2 tox	Nrf2 block	A549 tox	ATXN viability	ATXN2 expr inh	TGFb SMAD3 inh
O=C(CCC(=O)N1CCN(S(=O)(=O)c2ccc(Cl)cc2)CC1)Nc1cccc(Br)c1	.	.	.	?	.	.
Cc1sc(-n2c(C)cc(/C=N/n3cnnc3)c2C)c(C#N)c1C	.	15µM	.	.	.	?
O=S(=O)(c1ccc(F)cc1)N1CCN(c2nc(-c3ccccc3)nc3ccccc23)CC1	.	.	.	/	/	.
Cc1ccc(C(=O)NCCN2C3=NC[C@H](Cc4ccc(O)cc4)N3C[C@H]2Cc2ccc(O)cc2)cc1Br	.	.	.	.	.	.
Nc1nc(SCc2ccccc2Cl)nc2nc3c(cc12)CCCC3	.	.	.	.	.	.
Cc1ccccc1OCC(=O)NCC(=O)OCC(=O)c1ccc(Br)cc1	.	.	.	/	/	.
CC(C)n1c(NCc2cc(Cl)ccc2O)nc2ccccc21	.	.	.	?	28µM	?
Cc1ccc(CN2CC(C(=O)Nc3ccc(C)c(S(=O)(=O)N4CCCCC4)c3)CC2=O)cc1 (centres undefined)	.	21µM	?	.	.	?
CCN(CC)C(=O)[C@H]1C[C@H](CC(=O)NC(C)(C)C)C(=O)N2CCc3c([nH]c4ccc(Cl)cc34)[C@]12C	.	.	.	?	.	?
CC(C)Cc1nc2oc3c(Cl)ncnc3c2c2c1CCCC2	.	.	.	?	32µM	.
CC(C)(C)n1nnnc1C(c1cccs1)N(Cc1cccnc1)Cc1ccco1 (centres undefined)	.	.	.	.	.	.
COc1cc(/C=C(\C#N)c2nc3ccccc3[nH]2)ccc1Oc1ccc([N+](=O)[O-])cn1	.	?	?	?	.	?
CC(C=CC1=C(C)CCCC1(C)C)=CC=CC(C)=CC(=O)Nc1ccc(O)cc1	/	/	/	/	50µM	/
CCc1ccc(NC(=O)C2CCN(C(=O)N3CC(CC)Oc4ccccc43)CC2)cc1 (centres undefined)	.	.	.	/	/	.
O=C(NCCC1=CCCCC1)c1ccc(Cl)c(S(=O)(=O)N2CCCCC2)c1	.	14.6µM	.	.	.	?
Cc1ccc(NC(=O)CCCn2c(=O)c3cccn3c3cccnc32)c(Cl)c1	.	.	.	/	/	?
CC(C)c1ccc(S(=O)(=O)c2cc3cc(Br)ccc3oc2=O)cc1	.	.	.	.	20µM	.
O=C(c1ccc(S(=O)(=O)c2cccc(Cl)c2)c([N+](=O)[O-])c1)N1CCN(c2ccccn2)CC1	.	16µM	?	.	/	11µM
CNC(=O)[C@H](CC1=CN=C2C=CCC=C12)NC(=O)[C@@H](CC(=O)NO)CC(C)C	/	/	/	/	0.017µM	/
COc1ccc(OC)c(/C=C/C(=O)Nc2cccc(S(=O)(=O)NC3=NCCCCC3)c2)c1	.	?	.	?	/	.
O=C1CCCN1c1ccc(S(=O)(=O)NCCOc2ccccc2)cc1	.	13µM	.	.	.	.
O=C(NC(NC(=S)Nc1ccc(Cl)cc1Cl)C(Cl)(Cl)Cl)c1cccc([N+](=O)[O-])c1 (centres undefined)	13µM	?	?	?	?	?
O=C(CSc1nc(=O)n(Cc2ccccn2)c2c1CCC2)Nc1ccccc1	.	25.9µM	.	/	/	?
CCCCOc1ccc(CSC(=N)N)cc1Cl	.	.	.	?	25µM	?
Cc1ccc(NC(=O)NC(C)c2c(-n3cccc3)sc(C)c2C)cc1F (centres undefined)	.	23µM	?	/	/	/
SMILES	HepG2 tox	Nrf2 block	A549 tox	ATXN viability	ATXN2 expr inh	TGFb SMAD3 inh
CNC[C@H](CC1CCCCC1)NC[C@H](Cc1ccccc1)NCCC12CC3CC(CC(C3)C1)C2	13µM	?	?	16µM	.	?
Cc1ccc(Cn2c(=O)c3cccnc3n(CC(=O)Nc3cccc(C(F)(F)F)c3)c2=O)cc1	.	5.8µM	.	.	.	?
Cc1cc(C)[n+]2[nH]c(N)c(N=Nc3ccccc3)c2n1	12.6µM	.	.	?	.	.
CCc1nc2c(OCCC3CCCCC3)cccn2c1N(C=O)Cc1ccccc1	.	/	/	?	?	?
Cc1oc(-c2ccc(Cl)cc2)nc1CN1CCCC(C(=O)NCCc2ccccc2)C1 (centres undefined)	.	.	.	?	.	7.08µM
CCN(CC)S(=O)(=O)c1ccc(C)c(NC(=O)CNc2cccc(S(=O)(=O)N3CCOCC3)c2)c1	.	?	.	?	.	.
C/C(=N\NC(=O)c1cccc(Br)c1)c1ccccn1	.	2.31µM	?	?	?	?
NC(=O)NC(Cc1ccccc1)C(=O)NCC1(N2CCCCC2)CCCCC1 (centres undefined)	3.5µM	.	.	.	.	.
CCCc1ccc(-c2cc(C(=O)NN3CCOCC3)c3ccccc3n2)cc1	.	?	.	.	.	.
CC1(Cc2ccccc2Cl)C(=O)Nc2cc(-c3ccccc3Cl)ccc21 (centres undefined)	18µM	/	/	/	.	?
Cc1ccc(-n2ncc(C(=O)NCCCN3CCCCC3)c2C2CCN(C(=O)OC(C)(C)C)CC2)cc1	.	.	.	/	/	.
CCOc1ccccc1C(=O)Nc1cc2c(cc1N1CCCC1)n(CC)c(=O)n2CC	.	.	.	14µM	/	?
CC(=O)Nc1cccc(OC2=NS(=O)(=O)c3ccccc32)c1	/	?	.	/	/	/
Cc1nc(NC(=O)/C=C/c2ccccc2)sc1C(=O)N1CCCCC1	.	.	.	.	.	.
O=C(CN1C(=O)C2CCCCN2c2ccc(C(=O)N3CCCC3)cc21)NCc1ccccc1F (centres undefined)	.	/	.	.	.	.
O=C(c1ccccc1)c1ccc(OCC(O)CNCc2cccc(Cl)c2)cc1 (centres undefined)	11.2µM	.	.	.	.	?
Cc1c([N+](=O)[O-])cnc(Sc2ccccc2)c1[N+](=O)[O-]	20µM	.	.	14µM	/	13µM
CCCCCOc1ccc(Br)cc1CSC(=N)N	.	?	.	/	/	?
COc1ccc(C)cc1-n1c(-c2ccc(Cl)cc2)cc2c1CC(C)(C)CC2=O	.	.	.	.	.	.
O=C(Nc1ccccc1)C1=C[C@@H](c2coc3ccccc3c2=O)C[C@@H](OCCCCO)O1	.	.	.	.	.	?
COc1cc2c(NC3CCN(C)CC3)nc(N3CCCN(C)CC3)nc2cc1OCCCCN	.	/	/	/	/	?
O=S(=O)(Nc1ccc2ccccc2n1)c1ccccc1	.	.	.	.	.	.
